Data from PubChem BioAssay AID651812 (National Center for Advancing Translational Sciences (NCATS), 2012).
Hit rate of the full screen: of about 2,100 compounds, about 650 (31%) were called active. About 16% were inconclusive and are not listed. Calls come from the whole dose curve; as a rule, active = well fitted inhibition curve with a large enough effect; inconclusive = small, poorly fitted or top-dose-only effect; inactive = flat fitted curve, though single readings scatter. The list shows a part of the results.

Assay: qHTS for inhibitors of Vif-A3G interactions: Cherry picks; note: nearly all actives have a fitted effect of over 80% in size; for activity, negative = fluorescence increase: % of control where 0% means no effect
Conditions: HeLa A3G-eYFP + Vif (tagged APOBEC3G with the HIV-1 protein that degrades it), 24 h; Potency: eYFP fluorescence increase; series mostly up to 36.9 µM; activity, negative = fluorescence increase: at the top concentration
How it was run: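 HeLa cells stably expressing A3G-eYFP and Vif, cultured overnight then exposed to compounds at several concentrations for 24 hours at 37 C, 5% CO2; cellular yellow fluorescence (488 nm ex, 500-530 nm em) imaged on Acumen, MG132 positive control.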
Potency is the fitted concentration of half-maximal effect.

activity, negative = fluorescence increase, inactive:
C=CCNC(=S)N/N=C/c1ccc(C)cc1C 7.22% [at 46.1 µM]
CC1(C)Cc2nc3sc4c(=O)n(CC(=O)NCc5ccccc5)cnc4c3cc2CO1 -5.27%
NC(=S)N/N=C/c1cccc(O)c1O -2.38% [at 46.1 µM]
O=C(Nc1nc(-c2ccccn2)cs1)C1CCCC1 2.08% [at 46.1 µM]
Cc1ccc(NC(=S)N=Nc2c(O)n(C)c3ccc(S(=O)(=O)N4CCOCC4)cc23)cc1 3.95% [at 46.1 µM]
COc1cccc(NC(=O)Nc2nc(-c3ccc(OC)c(OC)c3)cs2)c1 1.93%
Cc1ccc(Cc2c(C3CCCCC3)nc3ccc(C)cn23)cc1 2.87%
CN(NC(=O)c1ccccc1)c1nc2ccccc2nc1C(F)(F)F -6.08%
CCOC(=O)C(C)Oc1cccc2c(=O)n(CC(=O)NCc3ccco3)ccc12 (centres undefined) -19.4%
Cc1ccc(-n2c(O)c(/C=C3/C(c4ccccc4)=Nc4ccccc43)c(=O)[nH]c2=O)cc1 -3.5%
Cc1noc(C)c1COc1cccc(C(=O)OCC(=O)N2CC(=O)Nc3ccccc32)c1 -5.26%
Cc1[nH]c2ccccc2c1/C=N/NC(=O)c1cc(-c2ccncc2)nc2ccccc12 -2.79%
CCSc1nc2ccccc2n1C(=O)/C=C/c1ccc(OC)c(OC)c1 -5.86%
c1ccc(-c2nccc(-c3ccc4c(c3)OCO4)n2)cc1 -0.239%
Cc1ccc(N2C(=O)[C@@H]3[C@H](C2=O)[C@H]2C=C(C(=O)c4ccccc4)C=CN2[C@@H]3C(=O)c2ccc(Cl)cc2)cc1 2.29% [at 46.1 µM]
COc1ccc(/C=C/C(=O)c2ccc([N+](=O)[O-])o2)cc1 -6.52%
COC(=O)c1cc(C(=O)N2CCN(c3ccccc3OC)CC2)cc([N+](=O)[O-])c1 -5.78%
CCCOc1ccc2cc(C(=O)NCc3ccccc3)c(=O)oc2c1 -0.451% [at 46.1 µM]
O=C(NC(=S)N1CCc2ccccc21)c1ccco1 6.64% [at 46.1 µM]
Cc1ccc2nc(-c3ccccn3)c(NC3CCCC3)n2c1 9.97% [at 46.1 µM]
COC(=O)c1sc(N)c(C(=O)OC)c1COC(=O)c1c(C)noc1C -2.04%
CCOc1ccccc1C(=O)Nc1ccsc1C(=O)OC 1.29%
Cc1ccc(-c2nc3ncccc3o2)cc1NC(=O)c1ccc([N+](=O)[O-])o1 0.107% [at 46.1 µM]
O=C(C[n+]1cccc2cccc(O)c21)c1ccc2ccccc2c1 -11% [at 46.1 µM]
Cc1ccc2[nH]c(C(=O)NN=C3CCCCC3)c(-c3ccccc3)c2c1 0.458%
O=C1CC(c2cc(F)ccc2F)c2cc3c(cc2N1)CCC3 (centres undefined) -1.72%
CCN(CC)c1ccc(/C=N/NC(=S)NC)c(O)c1 0.353% [at 46.1 µM]
Cc1cccc(Nc2nc(N)nc(-c3oc4ccccc4c3C)n2)c1 1.73%
O=C(COC(=O)c1ccc(NS(=O)(=O)c2cccs2)cc1)NCc1ccco1 -2.14%
O=C(Nc1ccc(Cl)cn1)c1cccc(S(=O)(=O)N2CCCCCC2)c1 -4.99%
O=C(CN1c2ccccc2Sc2ccccc21)NNC(=O)Nc1cccc(Cl)c1 -2.17%

Potency, active:
Cc1cc(C(F)(F)F)c2c(N)c(C(=O)Nc3cc(C)on3)sc2n1 8.2 µM
Cc1ccccc1-n1c(/C=C/c2c(C)n(C)c3ccccc23)nc2ccccc2c1=O 8.2 µM
Cc1cc(/C=C2\NC(=S)N(C)C2=O)ccc1N1CCCC1 8.86 µM
Cn1c(/C=C/c2ccc([N+](=O)[O-])o2)nc2ccccc2c1=O 18.4 µM
COc1ccc(C(=O)C[n+]2cc(Br)cc3ccccc32)cc1 20.6 µM
COc1cc(Cl)c(C)cc1Nc1nc2ccccc2nc1NS(=O)(=O)c1ccccc1 16.4 µM
N#C/C(=C/c1ccc(N2CCOCC2)o1)C(=O)NC1CCCCC1 18.4 µM
Cn1cccc1/C=C1\CC(C(C)(C)C)C/C(=C\c2cccn2C)C1=O (centres undefined) 7.31 µM
CN(C)c1ccc(/C=C/c2nc3ccccc3c(=O)n2CCO)cc1 18.4 µM
CCOC(=O)CCc1ccc(NC(=O)/C=C/c2ccc([N+](=O)[O-])o2)cc1 23.1 µM
CC1CC(=O)C2=C(C1)OC(N)=C(C#N)C2c1coc2ccccc2c1=O (centres undefined) 23.1 µM
CN(C)c1ccc(/C=C(\C#N)C(=O)Nc2nc3c(s2)CCN(Cc2ccccc2)C3)cc1 1.12 µM
C(=Cc1c[nH]c2ccccc12)c1ccc2ccccc2n1 20.6 µM
Nc1ccc(/C=C/c2cc(Cl)nc3ccccc23)cc1 20.6 µM
N#C/C(=C\c1ccc(N2CCOCC2)o1)C(=O)NC1CCCCC1 15.8 µM
CN(C)c1ccc(/C=C/c2ccnc3c(Cl)ccc(Cl)c23)cc1 9.2 µM
Cc1cc2cc(C#N)c(SCC(=O)Nc3nonc3C)nc2cc1C 14.6 µM
C=CCN1C=CC(=CC=C(C#N)C#N)C=C1 14 µM
